According to paper PMC9838217, “Structure of SALL4 zinc finger domain reveals link between AT-rich DNA binding and Okihiro syndrome”:
Substitutions are numbered along the chain they refer to.

How the values were obtained:
Experiment in all cases: HT-SELEX; high values mean tight binding
Conditions in all cases: protein: recombinant; vector His6-GST; dsDNA, one strand shown
SALL4 ZFC4 WT (HT-SELEX) = target: T1, SALL4 ZFC4 WT (HT-SELEX) (Mus musculus, UniProt Q8BX22 870-940)
T1 sequence: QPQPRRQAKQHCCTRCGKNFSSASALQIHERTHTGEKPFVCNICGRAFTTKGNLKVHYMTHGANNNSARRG
Outline: (§1)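 In triplicate selections of up to 6 cycles, purified recombinant mouse SALL4 zinc finger cluster 4 (residues 870–940, 1 µg) was incubated 10 min at room temperature with library DNA (1.5 µg, then 200 ng) in 100 µl of 10 mM Tris–HCl pH 7.5, 50 mM NaCl, poly(dI-dC) and DTT, and complexes were captured on Ni2+ beads, washed and PCR-amplified. Sequencing was done on MiSeq with scanning for 6-mers. The binding signal is each canonical k-mer's read fraction, reported as fold change against the initial random library.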

[1] = target: T2, SALL4 ZFC4 R900W (HT-SELEX) (Mus musculus, UniProt Q8BX22 870-940, R900W)
T2 sequence: T1 sequence with R31W
Outline: as §1

[2] = target: T3, SALL4 ZFC4 G921D (HT-SELEX) (Mus musculus, UniProt Q8BX22 870-940, G921D)
T3 sequence: T1 sequence with G52D
Outline: as §1

Sequence | binding signal (SALL4 ZFC4 WT (HT-SELEX)) | binding signal [1] | binding signal [2]
ATCCAC | 0.828 ± 0.0223 fold-change vs cycle 0 | 0.953 ± 0.0135 fold-change vs cycle 0 | 0.986 ± 0.0515 fold-change vs cycle 0
ATAAAG | 2.23 ± 0.104 fold-change vs cycle 0 | 2.12 ± 0.11 fold-change vs cycle 0 | 1.79 ± 0.17 fold-change vs cycle 0
TAGTGA | 1.4 ± 0.0384 fold-change vs cycle 0 | 1.53 ± 0.027 fold-change vs cycle 0 | 1.43 ± 0.107 fold-change vs cycle 0
AATAAT | 4.57 ± 0.438 fold-change vs cycle 0 | 2.66 ± 0.189 fold-change vs cycle 0 | 2.27 ± 0.265 fold-change vs cycle 0
TGCAAA | 1 ± 0.0674 fold-change vs cycle 0 | 0.975 ± 0.0411 fold-change vs cycle 0 | 1.03 ± 0.0183 fold-change vs cycle 0
AGCGTA | 0.55 ± 0.0304 fold-change vs cycle 0 | 0.623 ± 0.0245 fold-change vs cycle 0 | 0.723 ± 0.0232 fold-change vs cycle 0
